TGFb SMAD3 inh = inhibitors of TGF-b signaling; HepG2 CAGA-GFP TGF-b/SMAD3 reporter, GFP fluorescence, 18 h; TGF-beta stimulated, 500 pg/mL final; Potency, µM (series often up to 46.1 µM), usual class: inhibitors; actives 1.2% (n = 410,000); also: nearly all actives have a fitted effect of over 65% in size
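TGF-beta reporter screen: HEPG2 CAGA-GFP, 1% FBS, 500 pg/mL TGF-beta final, 18 h; per-cell GFP summed per well; curves fitted and categorized by class.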
HepG2 tox = counter-screen for TGF-b inhibitors: cytotoxicity in HepG2 cells | HepG2 CAGA-GFP viability, ATP luminescence, 18 h | Potency, µM (doses to about 46.1 µM), usual class: cytotoxic | actives 0.76% (n = 410,000) | AID 588856
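CellTiter-Glo luminescence gave cytotoxicity after 18 hours at 37 degrees C. The cells were HepG2 CAGA-GFP in 1% FBS DMEM, stimulated with 500 pg/mL TGF-beta after compound addition. %Activity was normalised to no-cell wells (complete cell-killing) and DMSO (no toxicity), and curves were fitted and classified.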
ATXN2 expr inh = reduces ATXN2 reporter expression in HEK-293 cells; HEK-293 ATXN2-luciferase reporter, luminescence, 24 h; Potency, µM (doses to about 57 µM), actives largely listed as inhibitors; actives 0.72% (n = 360,000); also: nearly all actives have a fitted effect of over 55% in size
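ATXN2-luciferase reporter cells (luciferase flanked by upstream and downstream ATXN2 gene portions) were treated 24 h at 37 °C with compounds at up to 57 uM. SteadyGlo luminescence gave expression; GF-AFC fluorescence gave viability.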
HT1080 IDH1KD tx = HT-1080 IDH1 knockdown cell toxicity (counter line). actives 2% (n = 360,000). AID 686971. Potency, µM (top dose mostly 46.1 µM), actives largely listed as cytotoxic. HT-1080 IDH1 knockdown viability, ATP luminescence, 48 h
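In this qHTS, HT-1080 cells depleted of IDH1 are exposed for 48 h at 37 °C to compound titrations. Toxicity is scored from CellTiter-Glo luminescence, with DMSO as full viability and medium alone as none.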
HT1080NT lethal = kills 2HG-producing HT-1080-NT fibrosarcoma cells; HT-1080-NT fibrosarcoma viability, CellTiter-Glo ATP luminescence, 48 h; actives 1.6% (n = 360,000); Potency, µM (series often up to 46.1 µM), hits mostly cytotoxic;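 also: NT is the 2HG producing partner of a matched IDH1 knockdown line; nearly all actives have a fitted effect of over 55% in size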
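Viability by CellTiter-Glo luminescence after 48 h compound exposure at 37C of HT-1080-NT cells (750/well, RPMI, 5% FBS). % activity scaled between DMSO wells and medium-only wells, then curve-fitted and categorized by curve class.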
ATXN viability = reduces viability in counter-screen for ATXN expression inhibitors | S2 cells (HEK-293 line with an ATXN2-luciferase reporter) viability, CellTiter-Fluor protease fluorescence, 24 h | Potency, µM (doses to about 56.7 µM), hits mostly cytotoxic | actives 0.49% (n = 400,000); also: nearly all actives have a fitted effect of over 40% in size
A number is an active result; - = inactive; ? = inconclusive; . = no result shown; [ ] = another dose, or the depositor's remark. Sampled rows, rich in hits. Any-hit rate of the full collection: about 3.9%. Calls follow the shape of the dose curve; as a rule, active = well fitted curve in the direction sought with a large enough effect; inconclusive = small, poorly fitted or top-dose-only effect, or another doubt; inactive = no such curve, though single readings can be large; an effect the other way counts as inactive or inconclusive.

SMILES	TGFb SMAD3 inh	HepG2 tox	ATXN2 expr inh	HT1080 IDH1KD tx	HT1080NT lethal	ATXN viability
Cc1ccc(C(=O)Nc2nc(C(N)C(C)C)cs2)cc1 (configuration not stated)	-	-	-	-	-	-
Cc1cc(-c2ccnc(-n3ncc(C(=O)NCC4CCCO4)c3C3CC3)n2)c(C)s1 (configuration not stated)	.	.	.	.	.	-
c1ccc2c(C3=NNC(=NC4CC4)SC3)c[nH]c2c1	-	-	17.8µM	-	-	-
O=C1CCCC(O)=C1C=NCc1ccccc1	-	-	4.7µM	-	-	-
CC(C)C[C@@H](C=O)NC(=O)[C@H](CC(C)C)NC(=O)[C@H](CC(C)C)NC(=O)OCc1ccccc1	.	.	1.09µM	.	.	.
CCOc1ccc(NC(=O)CSc2nc(-c3ccccc3)c3cc(OCC)ccc3n2)cc1	-	-	.	.	.	.
O=C(Oc1cccc(OC(=O)c2ccco2)c1)c1ccco1	-	-	.	-	-	-
COc1ccc(C(=O)/C(C#N)=N/Nc2ccc([N+](=O)[O-])cc2)cc1	?	-	.	5.8µM	?	.
CCOc1ccc(NC(=O)CN2C(=O)NC(C)(c3ccc(OC(F)F)cc3)C2=O)cc1 (configuration not stated)	-	-	-	18µM	?	?
CC(C)(C)NC(=O)[C@H]1CC[C@H]2[C@@H]3CC=C4C=C(C(=O)O)CC[C@]4(C)[C@H]3CC[C@]12C	.	.	.	.	.	-
Oc1ccccc1/C=N/NC(=S)NC1CC2CC1C1C=CCC21 (configuration not stated)	?	18µM	-	8.2µM	?	?
CC(C)C(Cl)=NOC(=O)Nc1ccc(F)cc1	-	20µM	?	16µM	-	21µM
O=C(CSc1cccc2cccnc12)OCC(=O)c1ccc(Br)cc1	-	-	-	-	-	-
CN(C)c1ccc(/C=C/c2c(Cl)cnc3ccccc23)cc1	-	-	.	.	.	.
CCOC(=O)c1ccc(NC(=O)CN2c3ccccc3S(=O)(=O)c3ccccc32)cc1	11.2µM	-	?	.	.	?
COC(=O)[C@@H]1CCCN1Cc1ccc2c(c1)CN(Cc1cccn1-c1ccc(Cl)cn1)CCO2	.	.	.	.	.	-
CCCN(CCC)C(=O)CSc1nnc2cc(C)c3ccccc3n12	-	-	-	.	.	-
Cn1c(SCC2CCCO2)nnc1C1CCN(Cc2ccco2)CC1 (configuration not stated)	.	.	.	.	.	-
COc1ccc(S(=O)(=O)c2cnc(SCC(=O)Nc3cc(F)ccc3C)[nH]c2=O)cc1Cl	-	-	-	.	.	-
CN(C(=O)COc1ccccc1C(=O)NCCOc1ccccc1)c1ccccc1	?	-	?	?	20.6µM	?
Cc1c(Cl)cccc1NC(=S)N=Nc1c(O)n(CN2CCOCC2)c2ccccc12	5.01µM	-	?	?	-	?
Cc1cc2c(cc1CC(=O)c1sccc1S(=O)(=O)Nc1onc(C)c1Cl)OCO2	.	.	-	.	.	-
COc1cccc(CC(=O)NCC2Cc3cc(Cl)cc(-c4ncccn4)c3O2)c1 (configuration not stated)	.	.	.	.	.	-
Cc1ccc(C(=O)NCC(c2cccs2)S(=O)(=O)c2cccs2)cc1 (configuration not stated)	?	-	?	.	.	20µM
Cc1cccc(C)c1NC(=O)CCCn1c(=O)c2cccn2c2ccccc21	-	-	.	.	.	.
SMILES	TGFb SMAD3 inh	HepG2 tox	ATXN2 expr inh	HT1080 IDH1KD tx	HT1080NT lethal	ATXN viability
NC(Cc1ccccc1)c1csc(NC(=O)c2cccc(OC(F)(F)F)c2)n1 (configuration not stated)	?	-	?	?	15µM	?
Cc1ccc(C2c3[nH]c4ccccc4c3CCN2C(=O)Nc2ccc(C)c(C)c2)cc1 (configuration not stated)	-	-	.	.	.	.
COc1ccc(Nc2nc(=O)c3cc([N+](=O)[O-])ccc3s2)cc1	-	3.98µM	-	-	?	-
CCOc1cc(/C=N/Nc2nnc(C)n2N)ccc1OC(C)=O	-	-	-	20.6µM	16.4µM	-
CC(=O)c1cc2c(cc1N/C(=N/S(=O)(=O)c1ccc(F)cc1)c1ccccc1)OCO2	?	-	-	.	.	-
CC(C(=O)Nc1ccccc1)c1ccc(-c2ccccc2)c(F)c1 (configuration not stated)	?	-	-	21µM	?	-
CN1CCN(CC(O)COc2ccc(C34CC5CC(CC(C5)C3)C4)cc2)CC1 (configuration not stated)	?	-	-	15µM	18µM	-
COc1ccccc1OCCn1c(NC(=O)c2ccccc2Cl)nc2ccccc21	-	-	?	.	.	?
Cc1ccc(-c2csc3nc4c5ccccc5c(NCCCN(C)C)nn4c(=O)c23)cc1	?	14.1µM	-	-	-	-
COc1ccc(Br)cc1CN(C)CC(=O)NCCc1ccccc1	-	-	-	-	-	-
O=C(N/N=C/c1ccccn1)c1cc(-c2ccc3ccccc3c2)n[nH]1	?	-	?	16.4µM	?	?
CNC(=O)COC(=O)c1ccccc1C(=O)c1ccc(Cl)c([N+](=O)[O-])c1	-	-	.	23µM	12µM	10µM
NC(=O)c1cc[n+](CC2=C(C(=O)[O-])N3C(=O)[C@@H](NC(=O)Cc4cccs4)[C@H]3SC2)cc1	.	.	-	.	.	-
COc1cccc(Cn2c(CNS(=O)(=O)c3ccc(F)c(Cl)c3)nc3cccnc32)c1	?	-	.	.	.	.
CCOCCCNC(=O)/C(C#N)=C/c1cc(Br)c(O)c(Br)c1	?	-	-	2.06µM	2.31µM	-
O=C(Nc1nc2c(F)cccc2s1)c1ccc2c(c1)OCCO2	-	-	-	.	.	-
CC1CCCN(CC(O)COc2ccc(-c3ccccc3)cc2)C1 (configuration not stated)	-	-	?	?	18µM	?
Cc1ccc(Sc2cc(C(=O)NCCN(C)C)c3ccccc3n2)cc1	-	-	.	-	?	-
COc1ccc(OC)c(-c2csc(NC(=O)Cc3ccc(F)cc3)n2)c1	?	-	-	?	?	-
Cc1cc(=O)c2c(C)nn(-c3ccccc3)c2[nH]1	-	5.62µM	-	-	-	-
O=S(=O)(Nc1ccc(-c2ccc(N3CCCC3)nn2)cc1)c1ccc(Br)cc1	-	-	-	.	.	-
Cc1ccccc1CS(=O)(=O)c1cnc2ccccc2n1	?	-	-	?	23.1µM	-

High-throughput results deposited in PubChem by National Center for Advancing Translational Sciences (NCATS).
